Assay outcomes from PubChem BioAssay.
Hits are enriched below; roughly 21% of the tested compounds scored in any of these assays.
CHX counter – counter-screen for Shiga toxin inhibitors: cycloheximide protein synthesis inhibition; cell reporter, cycloheximide protein synthesis inhibition counterscreen; max response, %; hit rate 12% among 300,000; AID 2314; in the data active means max response mostly above about 13%, no sharp cut-off; inactive means mostly below about 14%; further: read at 38.3 µM for the half of the compounds with a filed dose
AMA1 RON2 block – disrupts binding of P. falciparum AMA1 to RON2. AlphaScreen AMA1-biotinylated RON2 peptide binding. Potency, µM (top dose mostly 58.2 µM), actives largely listed as inhibitors. hit rate 0.2% among 360,000. AID 720542; further: nearly all actives have a fitted effect of over 45% in size
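AMA1 (3D7) with his tag at 25 nM final met compounds first, then biotinylated RON2 peptide at 25 nM; detection used donor plus acceptor beads, 10 µg/mL apiece, read by AlphaScreen after 30 min at room temperature.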
Pf growth 96h – P. falciparum growth inhibition at 96 hours. P. falciparum luciferase reporter growth, 96 h. Potency, µM (doses to about 28.7 µM), hits mostly inhibitors. hit rate 6.9% among 320,000
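Luminescence readout: decreased luciferase signal marks inhibited growth of reporter-expressing P. falciparum in infected red cells (2% hematocrit, 0.05% parasitemia final), exposed to compound two generations (96 h, 37 C, 5% CO2).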
HCV inhibitor – HCV inhibition; Huh7.5.1 HCVcc-Cre infection, luciferase reporter, 44 h; Potency, µM (doses to about 41.8 µM), most hits filed as inhibitors; hit rate 3.4% among 340,000
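Compounds are dispensed onto cells plated 4 h earlier at 1,000 per well, with HCVcc-Cre virus (about 0.5 moi) added next. Following 44 h of culture, luminescent signal is measured for 15 sec after 15 min with substrate at room temperature.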
Pf growth 48h – inhibits P. falciparum growth in the first generation, 48 h; P. falciparum luciferase growth in erythrocytes, 48 h; Potency, µM (doses to about 28.7 µM), hits mostly inhibitors; hit rate 5.9% among 310,000; AID 504832
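Compounds are pin-transferred into medium, infected erythrocytes (2% hematocrit, 0.1% parasitemia final) are added, and plates sit one parasite generation at 37 C in 5% CO2. Detection reagent is then added and luminescence measured.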
Shiga toxin inh – inhibitors of Shiga toxin in Vero cells. inhibition, % at 38.7 µM. Vero cells, Shiga toxin protein synthesis inhibition reporter. hit rate 9.2% among 290,000; in the data active means inhibition mostly above about 28%, no sharp cut-off; inactive means mostly below about 43%
Numbers stand for hits; n = inactive; u = inconclusive; x = no result given; [ ] = another dose, or the depositor's remark. Unless noted, the call rests on the fitted dose curve; in most records, active means well fitted curve in the direction sought with a large enough effect; inconclusive means small, poorly fitted or top-dose-only effect, or another doubt; inactive means no such curve, though single readings can be large; an effect the other way counts as inactive or inconclusive.

SMILES	CHX counter	AMA1 RON2 block	Pf growth 96h	HCV inhibitor	Pf growth 48h	Shiga toxin inh
C#CCn1c(=O)c2c(nc(/C=C/c3cccc(OC)c3)n2C)n(CCCO)c1=O	n	x	x	x	x	n
CC(C)c1nc(SCC(=O)Nc2ccc(N(C)C)cc2)c2ccccc2n1	n	u	n	u	12µM	n
CCC(C)NC(=O)CC(C)C (centres undefined)	n	n	n	n	n	n
CC(C)N=C(NC#N)SCc1ccccc1	n	n	n	n	n	n
Brc1ccsc1/C=N/Nc1ccccc1	x	u	x	n	x	x
Cc1oc(-c2ccccc2)nc1C(=O)O	n	n	n	n	n	n
N#Cc1ccccc1Oc1ccc(S(=O)(=O)N2CCCCC2)cn1	x	n	n	n	n	x
Cc1ccc(-c2nc(NC(=O)CSc3ncn[nH]3)ns2)cc1	16.4	n	n	n	n	59.4
COc1ccc(Nc2oc(-c3ccccc3F)nc2C#N)cc1	34	n	n	n	n	47
COc1cccc(CN2CC(C(=O)NCCc3ccccc3C(F)(F)F)CCC2=O)c1 (centres undefined)	n	n	n	n	u	n
CCCC(CCC(=O)Nc1cc([N+](=O)[O-])ccc1O)C(=O)O (centres undefined)	n	n	n	n	n	n
CSc1ccccc1NC(=O)CN1CCN(S(=O)(=O)c2ccccc2[N+](=O)[O-])CC1	x	n[11.6 µM]	9.3µM	u	9.3µM	x
CC(=O)N=c1c(C#N)cc2c(=O)n3ccccc3nc2n1Cc1ccccc1	n	n	8.28µM	u	u	n
CCOC(=O)c1cnc(SCC(=O)N2CCN(c3ccccc3)CC2)nc1N	n	n	n	n	n	n
O=C(O)CO	n	x	x	x	x	n
COc1ccc(/C(N)=N/OC(=O)Oc2ccccc2)cc1OC	n	n	n	n	n	n
C=C(C)Cn1c(N2CCN(c3ccc(OC)cc3)CC2)nc2c1c(=O)n(C)c(=O)n2C	n	n	n	u	n	n
O=C(c1ccc2c(c1)OCO2)N1CCN(c2ccccc2F)CC1	22	u	x	n	n	n
CCOc1cc(CNCCc2c[nH]c3ccccc23)cc(Cl)c1OCC(N)=O	n	n	4.65µM	u	u	n
Cc1cccc(N2CCN(C(=O)C3CCN(c4ncnc5c4nc4n5CCCCC4)CC3)CC2)c1C	n	n	u	7.08µM	n	n
C=CCNC(=O)c1ccc2nc(Cc3ccc(OC)cc3)oc2c1	x	n	x	n	x	x
O=C(Nc1nnc(C2CC2)s1)c1cc2ccccc2o1	x	n	n	n	n	x
O=C(CN1C(=O)c2cccnc2Oc2ccc(Cl)cc21)Nc1ccccc1F	13	n	n	n	u	n
COC(=O)CCC[C@H]1CC2(C[C@H](CCCO[Si](C)(C)C(C)(C)C)N1C(=O)OC(C)(C)C)OCCO2	x	n	n	u	u	x
CC(=O)c1cccc(NC(=O)COc2ccc3oc(=O)cc(C)c3c2)c1	n	n	u	15.8µM	u	n
SMILES	CHX counter	AMA1 RON2 block	Pf growth 96h	HCV inhibitor	Pf growth 48h	Shiga toxin inh
CCOc1ccc(C2N(c3ccc(F)cc3)C(=O)C3CCCN32)cc1 (centres undefined)	n	n	4.1µM	n	x	n
COc1ccc(NC(=O)/C(C#N)=C/c2cccnc2)c(OC)c1	n	n	1µM	n	n	n
CCc1ccc(OCC(=O)NCc2ccco2)c(Br)c1	40	n	x	u	n	106
COc1cc2c(c(OC)c1OC)-c1c(cc3c(c1O)OCO3)C[C@@H](C)[C@@H](C)C2	n	n	10µM	n	u	n
CCCn1c(=S)[nH]c2cc(C(=O)N3CCN(c4ccccc4)CC3)ccc2c1=O	x	n	x	x	x	x
O=P(O)(C(O)c1ccccc1)C(O)c1ccccc1 (centres undefined)	x	n	n	n	u	x
COc1ccc(C(=O)OCc2c(-c3ccccc3)ncc3ccccc23)cc1	x	n	x	u	x	x
O=C(COc1ncnc2ccccc12)Nc1cc([N+](=O)[O-])ccc1F	n	n	5.2µM	n	n	n
